# Key:
# Test in all cases: DAPPL (digital affinity profiling via proximity ligation, sequencing); 10 mM Tris-HCl pH 7.5, 50 mM NaCl, 1 mM DTT, 4% glycerol, room temperature, 30 min; GST-TFs on glutathione beads, 16-mer random dsDNA library, 0.1% formaldehyde crosslink after washing; high values mean tight binding
# [1] = biological target: T1, FLI1 (Homo sapiens, UniProt Q01543 1-452); conditions: protein: recombinant; tags: N-terminal GST; dsDNA, one strand shown
# T1 sequence: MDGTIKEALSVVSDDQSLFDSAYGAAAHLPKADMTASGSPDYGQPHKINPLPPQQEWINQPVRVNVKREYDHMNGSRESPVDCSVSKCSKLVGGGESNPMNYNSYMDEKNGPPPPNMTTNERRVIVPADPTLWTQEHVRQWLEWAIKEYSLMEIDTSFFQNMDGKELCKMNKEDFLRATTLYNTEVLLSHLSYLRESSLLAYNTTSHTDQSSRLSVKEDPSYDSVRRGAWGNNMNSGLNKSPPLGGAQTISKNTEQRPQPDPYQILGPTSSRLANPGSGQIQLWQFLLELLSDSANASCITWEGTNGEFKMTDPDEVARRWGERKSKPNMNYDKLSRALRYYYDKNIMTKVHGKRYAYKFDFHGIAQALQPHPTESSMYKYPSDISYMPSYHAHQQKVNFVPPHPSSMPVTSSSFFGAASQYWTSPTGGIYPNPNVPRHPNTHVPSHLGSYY
# Summary of the method: (§1)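 Beads coated with glutathione captured GST-fused human transcription factors that had been expressed in yeast, and the factors were then given DNA barcodes and pooled with a tag-only sample. The pools were incubated with 200 nmole of a random double-stranded 16-mer DNA library in Tris/NaCl/DTT/glycerol buffer for 30 min at room temperature, washed, crosslinked with 0.1% formaldehyde and proximity-ligated with BsaI/T4 ligase at 37 °C for 1 h. PCR amplification and Illumina NextSeq500 sequencing came last. Binding signal is each hexamer's read frequency for a factor divided by its frequency for the tag-only sample.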
# [2] = biological target: T2, ELK1 (Homo sapiens, UniProt P19419 1-428); conditions: protein: recombinant; tags: N-terminal GST; dsDNA, one strand shown
# T2 sequence: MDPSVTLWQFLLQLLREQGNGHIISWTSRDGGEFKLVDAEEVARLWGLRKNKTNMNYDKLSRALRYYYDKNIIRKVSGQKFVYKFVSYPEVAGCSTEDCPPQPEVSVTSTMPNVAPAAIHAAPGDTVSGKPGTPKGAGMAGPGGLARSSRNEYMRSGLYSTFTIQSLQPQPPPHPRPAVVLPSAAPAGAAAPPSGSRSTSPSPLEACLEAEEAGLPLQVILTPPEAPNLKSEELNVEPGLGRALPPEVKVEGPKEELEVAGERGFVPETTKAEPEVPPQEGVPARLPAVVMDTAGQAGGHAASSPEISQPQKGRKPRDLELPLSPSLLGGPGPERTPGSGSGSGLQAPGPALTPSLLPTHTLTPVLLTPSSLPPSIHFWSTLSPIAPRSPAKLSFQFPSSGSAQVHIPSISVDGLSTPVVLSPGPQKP
# Summary of the method: as §1
# [3] = biological target: T3, GABPA (Homo sapiens, UniProt Q06546 1-454); conditions: protein: recombinant; tags: N-terminal GST; dsDNA, one strand shown
# T3 sequence: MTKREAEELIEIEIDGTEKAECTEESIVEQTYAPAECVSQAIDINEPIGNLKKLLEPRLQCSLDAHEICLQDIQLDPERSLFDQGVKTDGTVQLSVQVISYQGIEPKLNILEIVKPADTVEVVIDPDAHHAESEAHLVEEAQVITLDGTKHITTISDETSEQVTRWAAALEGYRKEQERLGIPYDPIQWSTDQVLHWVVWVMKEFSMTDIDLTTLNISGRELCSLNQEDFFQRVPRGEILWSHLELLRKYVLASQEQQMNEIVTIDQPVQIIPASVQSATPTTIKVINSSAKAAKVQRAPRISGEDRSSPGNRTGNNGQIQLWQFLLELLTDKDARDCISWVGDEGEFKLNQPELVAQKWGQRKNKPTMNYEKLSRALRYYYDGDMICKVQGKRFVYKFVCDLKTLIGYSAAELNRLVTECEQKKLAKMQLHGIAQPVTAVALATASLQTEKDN
# Summary of the method: as §1
# [4] = biological target: T4, ERG (Homo sapiens, UniProt P11308 1-479); conditions: protein: recombinant; tags: N-terminal GST; dsDNA, one strand shown
# T4 sequence: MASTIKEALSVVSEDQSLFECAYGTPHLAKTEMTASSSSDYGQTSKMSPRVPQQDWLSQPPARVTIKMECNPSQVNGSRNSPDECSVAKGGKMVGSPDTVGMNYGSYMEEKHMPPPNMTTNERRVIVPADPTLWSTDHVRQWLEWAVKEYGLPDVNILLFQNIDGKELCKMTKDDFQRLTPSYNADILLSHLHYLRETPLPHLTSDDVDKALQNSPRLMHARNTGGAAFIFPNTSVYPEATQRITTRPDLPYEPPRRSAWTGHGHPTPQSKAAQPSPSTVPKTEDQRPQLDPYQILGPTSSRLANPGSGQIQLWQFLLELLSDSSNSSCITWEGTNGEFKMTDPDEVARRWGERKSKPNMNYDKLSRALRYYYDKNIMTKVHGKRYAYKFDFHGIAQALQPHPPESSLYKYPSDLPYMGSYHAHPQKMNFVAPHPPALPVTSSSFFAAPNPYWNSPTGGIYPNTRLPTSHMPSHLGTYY
# Summary of the method: as §1
# [5] = biological target: ELF1 (Homo sapiens, UniProt P32519 1-619); conditions: protein: recombinant; tags: N-terminal GST; dsDNA, one strand shown
# Sequence of ELF1 (P32519 whole entry): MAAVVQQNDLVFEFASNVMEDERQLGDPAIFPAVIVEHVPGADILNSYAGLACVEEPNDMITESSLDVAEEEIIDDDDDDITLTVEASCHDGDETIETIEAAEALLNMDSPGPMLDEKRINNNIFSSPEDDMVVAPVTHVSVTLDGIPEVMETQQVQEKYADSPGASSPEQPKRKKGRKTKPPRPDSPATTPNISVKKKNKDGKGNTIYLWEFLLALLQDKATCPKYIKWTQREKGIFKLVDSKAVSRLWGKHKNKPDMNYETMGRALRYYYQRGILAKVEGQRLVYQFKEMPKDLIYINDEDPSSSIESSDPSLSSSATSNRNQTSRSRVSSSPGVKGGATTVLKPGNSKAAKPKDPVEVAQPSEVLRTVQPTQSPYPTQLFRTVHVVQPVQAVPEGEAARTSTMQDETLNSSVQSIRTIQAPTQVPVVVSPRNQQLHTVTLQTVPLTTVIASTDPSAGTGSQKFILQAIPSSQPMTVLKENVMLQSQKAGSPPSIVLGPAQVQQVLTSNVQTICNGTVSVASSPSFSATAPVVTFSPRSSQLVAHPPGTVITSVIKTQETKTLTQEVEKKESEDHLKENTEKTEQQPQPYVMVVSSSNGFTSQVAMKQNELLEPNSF
# Summary of the method: as §1
# [6] = biological target: T5, EHF (Homo sapiens, UniProt Q9NZC4 1-300); conditions: protein: recombinant; tags: N-terminal GST; dsDNA, one strand shown
# T5 sequence: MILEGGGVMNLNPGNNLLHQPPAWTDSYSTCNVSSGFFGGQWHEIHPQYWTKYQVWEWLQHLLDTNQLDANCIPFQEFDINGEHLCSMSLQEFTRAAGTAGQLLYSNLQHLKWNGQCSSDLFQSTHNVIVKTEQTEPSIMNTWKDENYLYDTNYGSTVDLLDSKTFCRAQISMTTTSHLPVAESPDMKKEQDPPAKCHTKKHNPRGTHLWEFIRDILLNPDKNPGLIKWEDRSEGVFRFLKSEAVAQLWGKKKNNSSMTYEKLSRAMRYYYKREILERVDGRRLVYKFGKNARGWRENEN
# Summary of the method: as §1
# [7] = biological target: SPI1 (Homo sapiens, UniProt P17947 1-270); conditions: protein: recombinant; tags: N-terminal GST; dsDNA, one strand shown
# Summary of the method: as §1
# [8] = biological target: SPIB (Homo sapiens, UniProt Q01892 1-262); conditions: protein: recombinant; tags: N-terminal GST; dsDNA, one strand shown
# Sequence of SPIB (Q01892 whole entry): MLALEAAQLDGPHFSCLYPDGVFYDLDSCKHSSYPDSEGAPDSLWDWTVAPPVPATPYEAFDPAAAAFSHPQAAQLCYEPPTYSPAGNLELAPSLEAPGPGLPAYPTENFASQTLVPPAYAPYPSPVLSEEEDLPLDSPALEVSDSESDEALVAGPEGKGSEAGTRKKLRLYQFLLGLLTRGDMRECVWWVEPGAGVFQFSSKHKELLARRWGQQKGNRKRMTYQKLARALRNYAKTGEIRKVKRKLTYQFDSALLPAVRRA
# Summary of the method: as §1
# [9] = biological target: T6, ELK3 (Homo sapiens, UniProt P41970 1-407); conditions: protein: recombinant; tags: N-terminal GST; dsDNA, one strand shown
# T6 sequence: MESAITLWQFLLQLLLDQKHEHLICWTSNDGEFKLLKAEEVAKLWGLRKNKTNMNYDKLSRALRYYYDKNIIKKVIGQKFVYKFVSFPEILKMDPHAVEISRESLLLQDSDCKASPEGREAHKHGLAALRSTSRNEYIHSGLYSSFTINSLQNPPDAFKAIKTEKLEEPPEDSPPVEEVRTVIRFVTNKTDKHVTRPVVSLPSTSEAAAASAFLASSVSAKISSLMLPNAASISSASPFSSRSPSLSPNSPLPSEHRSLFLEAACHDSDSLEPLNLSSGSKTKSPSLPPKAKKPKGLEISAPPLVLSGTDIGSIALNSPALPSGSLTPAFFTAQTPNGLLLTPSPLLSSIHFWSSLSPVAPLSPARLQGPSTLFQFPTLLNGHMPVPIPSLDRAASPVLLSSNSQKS
# Summary of the method: as §1
# [10] = biological target: T7, FEV (Homo sapiens, UniProt Q99581 1-238); conditions: protein: recombinant; tags: N-terminal GST; dsDNA, one strand shown
# T7 sequence: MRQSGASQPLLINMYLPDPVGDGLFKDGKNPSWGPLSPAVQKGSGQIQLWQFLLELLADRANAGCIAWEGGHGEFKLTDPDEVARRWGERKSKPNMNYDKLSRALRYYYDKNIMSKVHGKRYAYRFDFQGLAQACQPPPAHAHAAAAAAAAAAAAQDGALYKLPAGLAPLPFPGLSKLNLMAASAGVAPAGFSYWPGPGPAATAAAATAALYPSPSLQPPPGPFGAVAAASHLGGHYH
# Summary of the method: as §1
# [11] = biological target: ETV5 (Homo sapiens, UniProt P41161 1-510); conditions: protein: recombinant; tags: N-terminal GST; dsDNA, one strand shown
# Sequence of ETV5 (P41161 whole entry): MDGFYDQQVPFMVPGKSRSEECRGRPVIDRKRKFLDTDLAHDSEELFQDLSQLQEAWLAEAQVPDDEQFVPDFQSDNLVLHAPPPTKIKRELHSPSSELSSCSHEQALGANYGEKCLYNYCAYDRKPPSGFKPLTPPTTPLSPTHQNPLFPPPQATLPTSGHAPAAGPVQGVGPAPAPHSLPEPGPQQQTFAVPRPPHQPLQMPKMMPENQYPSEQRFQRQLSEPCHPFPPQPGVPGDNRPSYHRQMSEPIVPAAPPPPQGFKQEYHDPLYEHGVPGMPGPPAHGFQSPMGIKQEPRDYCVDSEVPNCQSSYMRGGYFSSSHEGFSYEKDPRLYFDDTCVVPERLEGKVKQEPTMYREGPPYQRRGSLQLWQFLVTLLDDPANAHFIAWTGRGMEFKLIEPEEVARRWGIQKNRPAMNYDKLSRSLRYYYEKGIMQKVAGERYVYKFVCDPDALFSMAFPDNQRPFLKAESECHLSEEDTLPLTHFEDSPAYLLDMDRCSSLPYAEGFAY
# Summary of the method: as §1
# [12] = biological target: HSF1 (Homo sapiens, UniProt Q00613 1-529); conditions: protein: recombinant; tags: N-terminal GST; chain copies: 3; dsDNA, one strand shown
# Sequence of HSF1 (Q00613 whole entry): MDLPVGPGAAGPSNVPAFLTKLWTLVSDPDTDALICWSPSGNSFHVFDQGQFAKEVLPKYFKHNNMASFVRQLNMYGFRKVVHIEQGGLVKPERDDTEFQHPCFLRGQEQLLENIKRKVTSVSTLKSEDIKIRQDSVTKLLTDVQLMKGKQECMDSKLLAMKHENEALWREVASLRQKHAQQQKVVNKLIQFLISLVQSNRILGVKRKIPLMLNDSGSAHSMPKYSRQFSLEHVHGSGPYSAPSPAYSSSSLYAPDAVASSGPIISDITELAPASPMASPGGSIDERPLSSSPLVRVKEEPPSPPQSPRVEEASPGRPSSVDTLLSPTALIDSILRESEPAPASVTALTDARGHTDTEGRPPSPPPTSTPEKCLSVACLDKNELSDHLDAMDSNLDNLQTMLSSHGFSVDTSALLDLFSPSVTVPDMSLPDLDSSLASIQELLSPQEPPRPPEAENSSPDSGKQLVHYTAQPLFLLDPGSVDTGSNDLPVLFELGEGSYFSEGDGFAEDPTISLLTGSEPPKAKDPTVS
# Summary of the method: as §1
# [13] = biological target: T8, SPIC (Homo sapiens, UniProt Q8N5J4 1-248); conditions: protein: recombinant; tags: N-terminal GST; dsDNA, one strand shown
# T8 sequence: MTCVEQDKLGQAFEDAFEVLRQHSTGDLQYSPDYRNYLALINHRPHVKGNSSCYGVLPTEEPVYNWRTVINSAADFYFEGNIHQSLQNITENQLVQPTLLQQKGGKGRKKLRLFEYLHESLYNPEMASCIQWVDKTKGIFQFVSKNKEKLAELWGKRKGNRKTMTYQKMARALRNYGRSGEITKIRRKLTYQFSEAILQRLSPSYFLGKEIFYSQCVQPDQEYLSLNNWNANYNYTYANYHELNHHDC
# Summary of the method: as §1
# [14] = biological target: ELF4 (Homo sapiens, UniProt Q99607 1-663); conditions: protein: recombinant; tags: N-terminal GST; dsDNA, one strand shown
# Sequence of ELF4 (Q99607 whole entry): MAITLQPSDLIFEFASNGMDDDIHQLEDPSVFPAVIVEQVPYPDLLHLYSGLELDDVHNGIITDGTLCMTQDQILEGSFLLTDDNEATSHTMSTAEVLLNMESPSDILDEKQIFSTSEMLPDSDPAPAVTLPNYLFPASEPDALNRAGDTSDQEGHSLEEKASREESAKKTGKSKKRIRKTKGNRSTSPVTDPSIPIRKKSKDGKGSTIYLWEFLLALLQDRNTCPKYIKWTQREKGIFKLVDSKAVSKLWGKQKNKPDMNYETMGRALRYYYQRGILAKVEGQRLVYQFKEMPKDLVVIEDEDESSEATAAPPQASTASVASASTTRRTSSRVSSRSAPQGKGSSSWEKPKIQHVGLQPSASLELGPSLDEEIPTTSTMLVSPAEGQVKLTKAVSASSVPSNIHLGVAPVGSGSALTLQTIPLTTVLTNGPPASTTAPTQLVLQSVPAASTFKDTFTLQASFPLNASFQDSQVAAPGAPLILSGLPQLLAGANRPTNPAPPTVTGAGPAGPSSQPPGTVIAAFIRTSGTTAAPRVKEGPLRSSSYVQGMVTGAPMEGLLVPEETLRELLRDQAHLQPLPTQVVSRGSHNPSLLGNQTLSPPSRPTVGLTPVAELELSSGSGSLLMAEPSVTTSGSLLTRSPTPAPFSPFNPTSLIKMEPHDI
# Summary of the method: as §1
# [15] = biological target: T9, ELK4 (Homo sapiens, UniProt P28324-2 1-405); conditions: protein: recombinant; tags: N-terminal GST; dsDNA, one strand shown
# T9 sequence: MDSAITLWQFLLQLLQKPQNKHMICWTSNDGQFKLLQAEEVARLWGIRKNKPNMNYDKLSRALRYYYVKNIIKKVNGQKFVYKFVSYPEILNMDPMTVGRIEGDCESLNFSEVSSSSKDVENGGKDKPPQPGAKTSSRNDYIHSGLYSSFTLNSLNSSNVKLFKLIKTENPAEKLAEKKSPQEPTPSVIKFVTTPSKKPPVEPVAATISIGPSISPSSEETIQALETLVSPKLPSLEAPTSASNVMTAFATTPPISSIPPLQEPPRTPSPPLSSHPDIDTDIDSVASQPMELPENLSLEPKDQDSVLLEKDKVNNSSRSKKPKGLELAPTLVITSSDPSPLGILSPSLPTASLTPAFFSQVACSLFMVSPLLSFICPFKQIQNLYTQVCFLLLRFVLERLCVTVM
# Summary of the method: as §1
# [16] = biological target: T10, ETV2 (Homo sapiens, UniProt O00321 1-342); conditions: protein: recombinant; tags: N-terminal GST; dsDNA, one strand shown
# T10 sequence: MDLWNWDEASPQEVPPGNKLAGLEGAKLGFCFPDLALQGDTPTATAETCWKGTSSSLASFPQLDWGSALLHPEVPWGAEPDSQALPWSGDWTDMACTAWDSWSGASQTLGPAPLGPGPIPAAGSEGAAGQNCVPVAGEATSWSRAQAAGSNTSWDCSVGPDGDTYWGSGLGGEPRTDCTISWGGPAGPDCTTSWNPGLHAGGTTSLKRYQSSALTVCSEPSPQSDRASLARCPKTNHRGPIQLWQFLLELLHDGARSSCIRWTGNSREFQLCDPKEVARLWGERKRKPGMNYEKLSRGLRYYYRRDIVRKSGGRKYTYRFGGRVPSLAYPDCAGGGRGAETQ
# Summary of the method: as §1
# [17] = biological target: T11, ELF3 (Homo sapiens, UniProt P78545 1-371); conditions: protein: recombinant; tags: N-terminal GST; dsDNA, one strand shown
# T11 sequence: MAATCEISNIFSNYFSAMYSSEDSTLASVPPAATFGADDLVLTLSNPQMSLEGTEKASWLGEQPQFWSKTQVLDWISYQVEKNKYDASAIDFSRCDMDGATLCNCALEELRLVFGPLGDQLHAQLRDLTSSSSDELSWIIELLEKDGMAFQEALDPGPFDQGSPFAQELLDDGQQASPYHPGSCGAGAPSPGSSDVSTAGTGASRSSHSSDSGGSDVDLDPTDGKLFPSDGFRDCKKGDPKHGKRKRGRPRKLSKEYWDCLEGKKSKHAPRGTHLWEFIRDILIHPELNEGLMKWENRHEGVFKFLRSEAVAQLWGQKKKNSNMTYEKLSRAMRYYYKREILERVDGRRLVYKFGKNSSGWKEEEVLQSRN
# Summary of the method: as §1
# [18] = biological target: CRX (Homo sapiens, UniProt O43186 1-299); conditions: protein: recombinant; tags: N-terminal GST; dsDNA, one strand shown
# Sequence of CRX (O43186 whole entry): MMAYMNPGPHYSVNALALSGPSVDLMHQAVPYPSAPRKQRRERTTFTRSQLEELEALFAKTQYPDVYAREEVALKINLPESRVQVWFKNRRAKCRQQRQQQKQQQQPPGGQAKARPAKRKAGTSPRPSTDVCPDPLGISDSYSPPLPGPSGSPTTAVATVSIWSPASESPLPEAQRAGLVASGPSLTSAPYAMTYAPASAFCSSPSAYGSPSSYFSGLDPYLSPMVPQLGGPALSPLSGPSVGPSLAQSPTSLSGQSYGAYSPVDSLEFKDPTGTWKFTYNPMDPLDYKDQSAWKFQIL
# Summary of the method: as §1
# [19] = biological target: ETV1 (Homo sapiens, UniProt P50549 1-477); conditions: protein: recombinant; tags: N-terminal GST; dsDNA, one strand shown
# Sequence of ETV1 (P50549 whole entry): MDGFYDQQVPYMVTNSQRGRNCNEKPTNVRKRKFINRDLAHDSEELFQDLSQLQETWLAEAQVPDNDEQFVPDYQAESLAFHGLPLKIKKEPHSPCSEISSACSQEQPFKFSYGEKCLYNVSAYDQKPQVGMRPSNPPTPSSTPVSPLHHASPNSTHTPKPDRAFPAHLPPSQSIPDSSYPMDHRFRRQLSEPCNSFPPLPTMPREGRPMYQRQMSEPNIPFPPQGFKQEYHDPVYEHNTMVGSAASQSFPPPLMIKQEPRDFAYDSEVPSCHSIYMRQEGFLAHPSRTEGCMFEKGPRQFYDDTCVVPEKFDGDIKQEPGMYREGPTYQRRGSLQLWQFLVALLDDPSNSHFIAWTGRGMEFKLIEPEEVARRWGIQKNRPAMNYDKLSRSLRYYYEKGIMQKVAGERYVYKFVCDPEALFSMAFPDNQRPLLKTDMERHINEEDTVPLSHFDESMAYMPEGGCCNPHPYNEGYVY
# Summary of the method: as §1
sequence,measurement,setting,value
ACTGAT,binding signal,[1],"1.22 fold enrichment (6-mer frequency, TF over GST control)"
same,binding signal,[2],"1.31 fold enrichment (6-mer frequency, TF over GST control)"
same,binding signal,[3],"1.27 fold enrichment (6-mer frequency, TF over GST control)"
same,binding signal,[4],"1.3 fold enrichment (6-mer frequency, TF over GST control)"
same,binding signal,[5],"1.28 fold enrichment (6-mer frequency, TF over GST control)"
same,binding signal,[6],"1.27 fold enrichment (6-mer frequency, TF over GST control)"
same,binding signal,[7],"1.31 fold enrichment (6-mer frequency, TF over GST control)"
same,binding signal,[8],"1.19 fold enrichment (6-mer frequency, TF over GST control)"
same,binding signal,[9],"1.26 fold enrichment (6-mer frequency, TF over GST control)"
same,binding signal,[10],"1.19 fold enrichment (6-mer frequency, TF over GST control)"
same,binding signal,[11],"1.21 fold enrichment (6-mer frequency, TF over GST control)"
same,binding signal,[12],"1.22 fold enrichment (6-mer frequency, TF over GST control)"
same,binding signal,[13],"1.51 fold enrichment (6-mer frequency, TF over GST control)"
same,binding signal,[14],"1.23 fold enrichment (6-mer frequency, TF over GST control)"
same,binding signal,[15],"1.34 fold enrichment (6-mer frequency, TF over GST control)"
same,binding signal,[16],"1.19 fold enrichment (6-mer frequency, TF over GST control)"
same,binding signal,[17],"1.21 fold enrichment (6-mer frequency, TF over GST control)"
same,binding signal,[18],"1.38 fold enrichment (6-mer frequency, TF over GST control)"
same,binding signal,[19],"1.32 fold enrichment (6-mer frequency, TF over GST control)"

# Source: PMC7862700, “An all-to-all approach to the identification of sequence-specific readers for epigenetic DNA modifications on cytosine”
